Shown are actives, neighbours in structure and some others; about 1.1% of the full set was active somewhere.
Sa ugtP lethal = kills S. aureus RN4220 lacking UgtP; S. aureus RN4220 ugtP deletion, OD600 growth, 16 h; growth inhibition, % (concentration not given with the values); 0.54% of 330,000 active; in the data active = growth inhibition above about 68%;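 also: plate controls were untreated wells for no effect and antibiotic for full effect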
Mtb hypoxia inh = Mtb hypoxia fluorescent reporter inhibition; M. tuberculosis hypoxia-regulated fluorescent reporter, fluorescence; fluorescence inhibition, % (no concentration beside the values); 0.1% of 300,000 active; in the data active = fluorescence inhibition mostly above about 23%, no sharp cut-off; inactive = mostly below about 17%
Sa RN4220 lethal = kills Staphylococcus aureus RN4220; S. aureus RN4220 growth, OD600, 16 h; inhibition, % (concentration not given with the values); 0.33% of 330,000 active; AID 1259311; in the data active = inhibition above about 85%;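 also: plate controls were untreated cells for no effect and reference antibiotic for full effect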
SSB-PriA inh = K. pneumoniae PriA-SSBct interaction inhibition. AlphaScreen SSBct-PriA binding, biotinylated peptide. inhibition, % at 33 µM. 0.6% of 430,000 active. AID 1272365; in the data active = inhibition mostly above about 37%, no sharp cut-off; inactive = mostly below about 20%;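 also: plate controls were negative control peptide for no effect and reference peptide for full effect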
Starred values were filed as active, the others as inactive; · = no result given; ! = repeats disagree.

SMILES | Sa ugtP lethal | Mtb hypoxia inh | Sa RN4220 lethal | SSB-PriA inh
CCC(C)C1CN(C(CN2CCCC2CN2C(N)=NCC2Cc2ccccc2)C(C)C)C(=N)N1CCCC1CCCC1 (configuration not stated) | 100.2* | · | 100.0* | ·
O=C(OCC#CCSc1nnc(-c2ccc(Br)cc2)o1)c1cccs1 | -0.7 | 40.6* | 9.4 | -61.0
CCn1ccnc1CN(C)C(=O)c1cc(COc2ccc(OC)c3ccccc23)on1 | -15.9 | -0.4 | -1.4 | 39.4*
Cn1ccc2cc(C(=O)Nc3nc(-c4ccccn4)cs3)ccc21 | · | · | · | 110.5*
O=C(NC(=S)NNC(=O)c1ccccc1O)c1cccs1 | -7.0 | 1.8 | 25.9 | 45.3*
Cc1cc(C)n(-c2cc(NC(=O)C(C)Oc3cccc(Cl)c3)ncn2)n1 (configuration not stated) | · | · | · | -8.0
CCN1CCCc2cc(CCNC(=O)C(=O)Nc3cccc(NC(C)=O)c3)ccc21 | · | · | · | 54.0*
Cc1onc(-c2ccccc2)c1C(=O)NC(=S)NNC(=O)c1ccccc1O | 33.7 | -0.7 | 61.5 | 64.1*
CC1CN=C(N(C(=O)Nc2ccccc2)C(C)C)S1 (configuration not stated) | 12.2 | 8.4 | 0.5 | -9.3
Cc1ccc(S(=O)(=O)N(c2nc(N(C)C)nc(N(C)C)n2)n2cnnc2)cc1 | 97.9* | -9.9 | 94.3* | -23.6
COc1ccc(NC(=O)N2c3ccc(OC)cc3C(C)=CC2(C)C)cc1 | 5.5 | 0.0 | -2.7 | 54.0*
CCn1nc(C(=O)Nc2cccc(S(=O)(=O)N3CCCC3)c2)c2ccccc2c1=O | -0.6 | 23.2* | 0.9 | 2.9
Cc1ccccc1Nc1ccc(S(=O)(=O)N2CCOCC2)cc1[N+](=O)[O-] | 3.6 | 1.4 | 3.8 | -4.8
CCCCCCCCn1c(NS(=O)(=O)c2ccc(C)cc2)c(S(=O)(=O)c2ccc(C)cc2)c2nc3ccccc3nc21 | · | · | · | 54.2*
COC(=O)c1sc2nc(-c3ccc(C)cc3)cc(-c3ccc(OC)c(OC)c3)c2c1N | · | · | · | -2.0
O=C(CSc1n[nH]c(-c2ccccn2)n1)NC1CC2CCC1C2 (configuration not stated) | · | · | · | 99.0*
O=S(=O)(NC[C@@H](c1ccc2c(c1)OCO2)N1CCN(c2ccccc2F)CC1)c1ccccc1 | · | · | · | 9.0
Cn1cc([C@@H](O)CNC(=O)NC2CCCCC2)c2ccccc21 | · | · | · | 3.0
O=c1c2ccccc2nc(N/N=C\c2ccc(Br)cc2)n1-c1ccccc1 | · | · | · | -14.0
N#Cc1nc(COc2ccc(Cl)cc2)oc1N1CCCCC1 | · | · | · | 95.3*
CCN1CCCc2cc(CCNC(=O)Nc3ccc(OC)c(OC)c3)ccc21 | · | · | · | 70.0*
O=C(NCc1cccs1)NC1CCN(c2ccccn2)C1 (configuration not stated) | · | · | · | 2.0
O=C(CSc1ccc(-c2ccccn2)nn1)NCc1ccc(F)cc1 | -0.8 | 12.7 | 5.7 | 3.0
Cc1ccc(O)c(C(=O)c2cnc3c(c2)COc2ccc(C)cc2-3)c1 | 44.6 | · | 5.8 | 39.4*
Clc1ccc(CSc2nnc(-c3ccccn3)n2Cc2ccco2)c(Cl)c1 | -3.9 | 7.9 | 0.2 | 49.1*
SMILES | Sa ugtP lethal | Mtb hypoxia inh | Sa RN4220 lethal | SSB-PriA inh
COc1ccccc1Nc1c2c(nc3ccc(Cl)cc13)CCCC2 | · | · | · | 14.6
COc1ccccc1CC(=O)N1CCN(c2ccc(-c3ccccn3)nn2)CC1 | · | · | · | 158.0*
Clc1ccc(C(c2ccccc2Cl)C(Cl)Cl)cc1 (configuration not stated) | 93.1* | 1.0 | -8.7 | -29.6
Clc1ccc(C[n+]2csc3ccccc32)cc1 | 99.9* | 3.4 | 87.1* | 34.2
COc1cccc(NC(=S)NCc2ccc3c(c2)cc(C)n3C)c1 | -4.1 | 7.9 | 3.5 | 23.7
O=C(Cc1c[nH]c2ccccc12)Nc1cccc(S(=O)(=O)N2CCCCC2)c1 | 1.1 | -1.7 | 0.1 | ·
CCOC(=O)C(C)Sc1ccc2nnc(-c3ccccn3)n2n1 (configuration not stated) | · | · | · | 75.7*
O=C(Nc1cccc(N2CCCCC2=O)c1)c1cccs1 | · | · | · | -11.0
COc1ccc2nc(C)cc(NN=Cc3ccccc3)c2c1 | 58.8 | · | 55.8 | 19.7
COc1ccc(/C=C2\NC(=O)N(CC(=O)Nc3ccc(Cl)cc3)C2=O)cc1 | · | · | · | 1.0
CCNC(=S)NN=C(C)c1cccc([N+](=O)[O-])c1 | 9.7 | 5.4 | 2.0 | 9.3
O=C(/C=C/c1ccco1)NC(=S)Nc1ccccc1N1CCCC1 | 98.6* | -1.1 | -1.9 | 21.8
Cc1ccc(C)c(Nc2c([N+](=O)[O-])cc(C(=O)N3CC(=O)Nc4ccccc43)cc2[N+](=O)[O-])c1 | -12.8 | 1.1 | 21.5 | 52.7*
S=C(NNc1ccnc2cc(Cl)ccc12)Nc1ccc(Cl)cc1Cl | 6.5 | 13.0 | 90.0* | 9.6
O=C(/C=C/c1ccco1)NC(=S)Nc1ccccc1N1CCOCC1 | 97.9* | 5.1 | 2.9 | 21.4
COc1cccc(Nc2nc(-c3cccs3)nc3ccccc23)c1 | 68.0 | 3.2 | 28.3 | -65.8
CCc1cccc(CC)c1NC(=S)NCCc1c(C)[nH]c2ccc(C)cc12 | 5.5 | 3.2 | 5.7 | 8.6
CCN(CC)CCN(C(=O)/C=C/c1cccs1)c1nc2ccc(OC)cc2s1 | 1.7 | -1.3 | 1.4 | 1.6
Nc1ccc2nc(CCCCCCc3nc4ccc(N)cc4[nH]3)[nH]c2c1 | -4.4 | 0.1 | 0.3 | 33.0
Cc1ccc(-c2cc(C(=O)N3CCC(NC(=O)c4ccc5c(c4)OCO5)CC3)[nH]n2)c(C)c1 | · | · | · | -4.0
CN(N=Cc1ccccc1Cl)c1ncc(Cl)cc1C(F)(F)F | 84.5* | 5.5 | -5.0 | ·
COc1ccc(C=NOCc2ccc(Br)cc2)c(OC)c1 | 86.5* | 11.4 | -1.9 | -5.2
COc1ccc(S(=O)(=O)NCCc2ccc(N3CCCC3)cc2)cc1Cl | · | · | · | 12.0
CCCCC(=O)NCCn1ncc2c(=O)n(Cc3ccc(Cl)cc3)cnc21 | · | · | · | -31.0
CCn1ccnc1CNC(=O)c1cc(COc2ccc(OC)c3ccccc23)on1 | · | · | · | 67.6*
SMILES | Sa ugtP lethal | Mtb hypoxia inh | Sa RN4220 lethal | SSB-PriA inh
Cc1ccc(CN2CCC(C(=O)Nc3cccc(-c4cccc(F)c4)c3)CC2)o1 | -2.4 | 2.5 | 2.7 | 3.8
Cc1cccc(C(=O)N2N=C(c3ccco3)CC2c2ccco2)c1 (configuration not stated) | · | · | · | 4.0
Cc1ccc2cc(C3C(C#N)=C(N)Oc4c3ccc3cccnc43)c(=O)[nH]c2c1 (configuration not stated) | 10.1 | 1.8 | 6.2 | 78.6*
Cc1ccc(NC(=O)c2sccc2S(=O)(=O)N2CCN(c3ccccc3)CC2)cc1F | · | · | · | -17.0
O=C(CSc1nc2ccccc2c(=O)n1Cc1ccccc1)Nc1ccc(Br)cc1C(=O)O | 99.3* | -2.3 | 76.2 | -5.9
Cc1oc2c(c1C(=O)NCc1cccnc1)C(=O)c1ccccc1C2=O | 87.7 | 19.4 | 91.3* | 1.1
Cc1cc2cc(CNS(=O)(=O)c3ccc(Br)cc3)ccc2n1C | · | · | · | 36.0*
CCC(CNc1cc(OC)cc2cccnc12)NC1CCCCC1 (configuration not stated) | -2.6 | 15.1 | -0.4 | 3.8
CCN1CCCc2cc(CCNC(=O)Nc3ccccc3)ccc21 | · | · | · | 63.0*
COc1coc(C(=O)Nc2nccs2)cc1=O | · | · | · | -12.0
CCC(NC(=O)Nc1nnc(C(F)(F)F)s1)(C(F)(F)F)C(F)(F)F | 87.9* | · | 74.8 | 0.1
Cn1cccc1Cc1nnc(SCC(=O)Nc2ccccc2F)n1-c1ccccc1 | · | · | · | 37.0*
Cn1nc(-c2ccccc2)cc1C(=O)Nc1ccccc1-c1ccc(=O)[nH]n1 | · | · | · | -5.0
O=C(CSc1ccc(-c2ccccn2)nn1)NC1CCCCC1 | -0.2 | 12.7 | 4.9 | 72.0*!
CC(=O)c1ccc(C(=O)N(CCn2cccn2)c2nc3c(C)cc(C)cc3s2)cc1 | · | · | · | -5.0
O=C(CSc1ccc(-c2cccs2)nn1)NCCc1ccccc1 | 3.5 | 12.8 | -4.0 | -3.0
